This note sets out measurements from PubChem BioAssay AID720647 (Broad Institute, 2013).

Among all 380,000 compounds or so, about 1,300 (0.34%) were called active.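 The calls were made as follows: active = drop in luminescence signal, shown as inhibition above about 50% in the replicate tests (limit read from the data, passing the limit was not always enough); inconclusive = probably only some replicates passing the limit; inactive = the rest.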 The entries come from a sample that favours actives as a whole.

The test system of this experiment is Drosophila bursicon receptor LGR2 (rickets). Put plainly: LGR2 cAMP reporter signal reduction – cell-based, HEK293, CRE-luciferase reporter, bursicon stimulation, primary screen (AID 720647).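 Also: agonist challenge used bursicon conditioned medium at about half maximal strength.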 The note with it: bursicon-stimulated, 4 h, at 9.99 µM, stronger effect = higher value. (A reporter such as luciferase makes a cellular process visible.)
One may read the inhibition as the change of the read-out against control, counted positive when it falls. Take `C[C@]12CCC3C(CC[C@H]4C[C@@H](O)CC[C@]34C)C1C[C@@H](O)[C@H]2O` (stereo not given in full): the inhibition was 21.8% (inactive).

For the compound `COC(=O)[C@H]1[C@H](CO)[C@H]2Cn3c(cccc3=O)[C@H]2N1CC1CC1`, the inhibition was 26.9% (inactive).

For `O=C(Cc1ccccn1)N1CCCCN2[C@H](C1)[C@H](c1ccc(-c3ccccc3F)cc1)[C@@H]2CO`, the inhibition is 20.2% (inactive).

Take `O=C(Cc1ccccc1)N1CCCCN2[C@H](CO)[C@H](c3ccc(C#Cc4ccccc4)cc3)[C@H]2C1`: the inhibition is 0.501% (inactive).

Regarding `CCC(C)(O)C(=O)OC1C(=O)OC2CC3C(C)=CC(=O)C(O)C3(C)C3C4(O)OCC23C1C(C)C4O` (stereo not given), the inhibition is 101% (active).

Take `Clc1ccc([C@@H]2CC3CCC2N3)cn1` (stereo not given in full): the inhibition was 7.28% (inactive).

Consider `C/C=C/c1ccc(C2[C@@H]3CN(Cc4cncnc4)C[C@H]2N3)cc1` (stereo not given in full), for which the inhibition was -8.19% (inactive).

`C[C@]12CCC3C(CC[C@H]4C[C@@H](O)CC[C@]34C)C1CC[C@@H]2O` (stereo not given in full): the inhibition was 4.33% (inactive).

Turning to `CCN(CC)C(=O)[C@@H]1C=C2c3cccc4[nH]c(Br)c(c34)C[C@H]2N(C)C1`, the inhibition is 9.95% (inactive).

As to `COC(=O)[C@@H]1[C@@H](CO)[C@@H]2Cn3c(ccc(-c4ccc(F)cc4)c3=O)[C@H]1N2C(C)=O`, the inhibition was -7.85% (inactive).

On to `COC1C(O)C(C)OC(OC2CCC3(C=O)C(CCC4C3CCC3(C)C(C5=CC(=O)OC5)CCC43O)C2)C1O` (stereo not given), for which the inhibition is 83.8% (active).

As for `COc1cccc(-c2ccc([C@H]3[C@H]4CN(C(=O)Cc5ccncc5)CCCCN4[C@H]3CO)cc2)c1`, the inhibition was -6.52% (inactive).

In the case of `O=C(Cc1ccccn1)N1CCCCN2[C@@H](CO)[C@@H](c3ccc(C#Cc4ccccc4)cc3)[C@@H]2C1`, the inhibition is -13.4% (inactive).

Turning to `O=S(=O)(c1ccccc1)N1CCC2CCNC2C1` (stereo not given), the inhibition is 8.51% (inactive).

In the case of `C[C@]12CC[C@H](O)C[C@H]1CC[C@@H]1C2CC[C@]2(C)[C@@H](C3=CC(=O)OC3)[C@@H](O)C[C@]12O` (stereo not given in full), the inhibition is 75.1% (active).

With `CCOc1ccc(-c2cc(C)[n+](CCN(CC)CC)c(-c3ccc(OCC)cc3)c2)cc1`, the inhibition is 60.4% (active).

Consider `Cc1cc(N2CCNC[C@@H]2C)ccc1N1CC[C@H](O)C1`, for which the inhibition is -14.4% (inactive).

On to `COc1ccc2c(c1)[C@@]13CCCCC1[C@@H](C2)NCC3` (stereo not given in full), for which the inhibition was 15.4% (inactive).

Turning to `CCC(C)NC1(c2ccccc2)CCCCC1` (stereo not given), the inhibition is -0.048% (inactive).

For `CN1CCN(c2cc(N3CCNCC3)ccc2[N+](=O)[O-])CC1`, the inhibition is 1.9% (inactive).

For the compound `COc1cccc(-c2nc3ccc(N4CCN(C)CC4)cc3[nH]2)c1`, the inhibition is 88.7% (active).

As to `CS(=O)(=O)N1CCC2CCNC2C1` (stereo not given), the inhibition is -1.04% (inactive).

Take `O=C(Cc1ccncc1)N1CCCCN2[C@@H](CO)[C@H](c3ccc(C#CC4(O)CCCC4)cc3)[C@@H]2C1`: the inhibition was -0.939% (inactive).

With `COC(=O)[C@@H]1[C@@H](CO)[C@@H]2Cn3c(ccc(-c4cccc(C(=O)N(C)C)c4)c3=O)[C@H]1N2C(=O)NC(C)C`, the inhibition is 31.6% (inactive).

`COc1ccc(C#Cc2ccc([C@H]3[C@H](CO)N4CCCCN(C(=O)Cc5ccccc5)C[C@@H]34)cc2)cc1`: the inhibition was 10.8% (inactive).
